# PubChem BioAssay (NCI)
# The panel holds about 83,000 compounds, 20% with a hit somewhere; the sample as a whole holds those more often.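 How to read the values: 0–100, growth inhibition (40 = 60% inhibited); 0, no net growth; -100 to 0, cell death (-40 = 40% of starting cells died; -100 = all dead).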 Unmarked numbers belong to inactive results. Calls of active or inactive are those of the source. The calls were made as follows: active = growth percent below 10; inactive = the rest.
# Tested on: MDA-MB-435 melanoma
# Experiment: NCI-60 one-dose screen, 48 h (100 = growth as untreated, 0 = no growth, -100 = all killed)
# Conditions: 10 µM unless noted
row,SMILES,growth
1,OC1CCN(CCCOc2c3ccc(Cl)cc3nc3c2oc2ccccc23)CC1,-76.3% (active)
2,CC(C)(C)Nc1nc2c(OCCc3ccccc3)cccn2c1-c1cccc(F)c1,2.41% (active)
3,COc1cc(/C=C/C(=O)c2cc(OC)c(OC)c(OC)c2)ccc1OCc1ccccc1,45.9%
4,C#Cc1nc(C2=C(C)C(OC(C)=O)/C(=N/OC(C)=O)C2)cs1 (stereo not drawn),88.9%
5,COc1ccc(/C=N/NC(=O)c2[nH]c3ccc(Br)cc3c2-c2ccccc2)s1,-21.4% (active)

# Tested on: SW-620 colon
# Experiment: as above
# Conditions: 10 µM unless noted
row,SMILES,growth
1,O=C(CSc1nc2sc3c(c2c(=O)n1-c1ccc(Cl)cc1)CCCC3)NNC(=O)Nc1cccc(C(F)(F)F)c1,22.1%
2,CCCCN1C(=O)/C(=c2\sc3n(c2=O)C2C(NN=3)N(CC)C(=O)N2CC)c2cc(Cl)ccc21 (stereo not drawn),58.2%
3,COc1cc(OC)c(C2C(Cl)C(=O)N2Nc2ncnc3ccccc23)cc1OC (stereo not drawn),108%
4,CC(=O)Oc1ccccc1C(=O)Nc1ccc(C(=O)/C=C/c2ccncc2)cc1,0.322% (active)
5,COc1ccc(/C=C/C(=O)c2ccc(NC(=O)CSc3nnc(-c4ccc5nc(-c6ccc(Cl)cc6)[nH]c5c4)o3)cc2)cc1,106%
6,COc1cc(/C=C/C(=O)c2ccc(F)cc2)ccc1Oc1nc(NCCO)nc(N2CCOCC2)n1,0.783% (active)
7,Cn1ccnc1C(=O)/C=C/c1ccc(NC(=O)Nc2ccc(Cl)cc2)cc1,71%
8,O=C(CSc1nc2sc3c(c2c(=O)n1-c1ccc(Cl)cc1)CCCC3)NNC(=O)Nc1ccc(Cl)c(C(F)(F)F)c1,4.66% (active)
